System: TDF
Experiment: H1.0 immunofluorescence intensity relative to DMSO (% of DMSO); higher = stronger H1.0 induction, active = 120 or more
Details: concentration: 10 µM; 24 h
Summary of the method: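 HCC1569 and TDF cells (800 per well, 384-well plates, RPMI with 10% FBS) were treated with compounds at 10 µM for 24 h at 37 °C, in triplicate. Cells were fixed in 3.7% formaldehyde and stained with a rabbit anti-H1.0 antibody, an AlexaFluor 647 secondary and DAPI; six fields per well were imaged at ×10. H1.0 nuclear intensity or cell number is expressed as percent of the plate DMSO control, taking the median of replicates. HCC1569 values were smoothed for positional effects.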
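Also: TDF is a line of transformed human dermal fibroblasts of mesenchymal origin.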

H1.0 immunofluorescence intensity, inactive:
CC(C)=CCCC(C)=CCOc1ccc2ccc(=O)oc2c1 [Auraptene] 103
CN(C)CCOc1ccc(-c2nc(=c3ccc4c(c3)CCC=4N=O)c(=C3C=CNC=C3)[nH]2)cc1 117
CC1=C(C(=O)O)N2C(=O)C(NC(=O)C(N)C3=CCC=CC3)C2SC1 (stereo not drawn) [Cephadrine] 96.3
CCC=CCC=CCC=CCCCCCCCCCCCC(=O)O [Docosatrienoic acid] 100
CCCCCC(=O)C=CC1C(O)CC(O)C1CC=CCCCC(=O)O (stereo not drawn) [15-keto-prostaglandin F2a] 92.9
O=c1c(O)c(-c2ccccc2)oc2cc(O)cc(O)c12 [Galangine] 101
CN(C)c1nc(N)c(C(=O)N=C(N)N)nc1Cl.Cl [5-(N,N-Dimethyl)amiloride hydrochloride] 96.1
N[C@@H](Cc1ccc(O)c(O)c1)C(=O)O [L-3,4-Dihydroxyphenylalanine] 89.7
CC(C=CC1=C(C)CCCC1(C)C)=CC=CC(C)=CC(=O)O [13-cis-retinoic acid] 88.5
CCCCCCCCCCCCCCCC(=O)OCC(O)C1OC(=O)C(O)=C1O (stereo not drawn) [Ascorbyl palmitate] 96.1
NC(=O)CC[C@H](N)C(=O)O [L-Glutamine] 91.4
CC1(C)CCC(NC(=O)C(N)CCC(=O)O)CC1 (stereo not drawn) 85.3
C[N+](C)(C)CCOC(=O)CCC(=O)OCC[N+](C)(C)C.O.O.[Cl-].[Cl-] 92.5

— the supplement of paper PMC7156485
